# Results filed as inconclusive are left out. Active and inactive are the calls of the source. Calls follow the shape of the dose curve; as a rule, active = well fitted inhibition curve with a large enough effect; inconclusive = small, poorly fitted or top-dose-only effect; inactive = flat fitted curve, though single readings scatter. Square brackets hold non-standard residues; d marks the D form. Peptide text beside a SMILES is read from it. * marks the point of attachment. Dolaproine = CO[C@@H]([C@@H]1CCCN1)[C@@H](C)C(=O)O; Dil = CC[C@H](C)[C@H](NC)[C@@H](CC(=O)O)OC; NMe2Val = CC(C)[C@@H](C(=O)*)N(C)C; X1 = C[C@@H](N*)[C@@H](O)c1ccccc1; NMeV = CN[C@H](C(=O)O)C(C)C
# Assay: Identification of antibody-drug conjugate (ADC) payloads which are substrates of ATP-binding cassette drug efflux transporters: ABCB1-HeLa-KB-8-5-11 cell line
# Conditions: KB-8-5-11 (P-gp overexpressing HeLa) viability, CellTiter-Glo, 48 h
# Source text: Antibody-drug conjugates (ADCs) feature an antibody recognizing a specific protein joined to a potent toxic payload. Numerous antibody-drug conjugates have received FDA approval; however, clinical resistance arises. Resistance mechanisms include decreased expression or mutation of the antibody target, impaired payload release, or increased expression of ATP-binding cassette (ABC) efflux transporters associated with multidrug resistance. We therefore sought to characterize the interaction of ABC multidrug transporters with ADC payloads. We performed a high-throughput screen with 27 common ADC payloads using cells lines expressing ABC transporters P-glycoprotein (P-gp, encoded by ABCB1) or ABCG2 (encoded by ABCG2). Confirmatory assays were also performed using cells transfected to express P-gp, ABCG2, or MRP1 (encoded by ABCC1). Several commonly used ADC payloads were substrates of P-gp, including calicheamicin gamma1, monomethyl auristatin E, DM1, and DM4. All the pyrrolobenzodiazepines tested - SJG136, SGD-1882, SG2057, and SG3199 - were substrates of P-gp, ABCG2, and MRP1. […] These findings highlight the risk of transporter-mediated resistance with certain ADC payloads and underscore the importance of selecting payloads that evade ABC transporter recognition in future ADC development.
# HEK-293 cells were transfected with empty vector (pcDNA) or vector containing the human ABCB1 (MDR-19), ABCG2 (R-5), or ABCC1 gene (MRP1) and were maintained in EMEM with 2 mg/mL G418 added to maintain transporter expression. The HeLa derivative KB-3-1 and the P-gp overexpressing KB-8-5-11 subline were maintained in DMEM; KB-8-5-11 additionally received 100 ng/mL colchicine. H460 parental cells were obtained from the Division of Cancer Treatment and Diagnosis Tumor Repository, National Cancer Institute at Frederick, MD and were cultured in RPMI. The ABCG2 expressing subline H460 MX20 was generated by selecting H460 cells in 20 nM mitoxantrone. Media in all cases was supplemented with 10% FBS and 1% penicillin-streptomycin. We explored 27 common ADC payloads, in two orthogonal, paired cell line sets-a drug selected and transfected set for each transporter--to identify substrates of the ABC transporters P-gp and ABCG2. Compounds were sourced from Levena Biopharma (San Diego, CA), Selleck Chem (Houston, TX), ChemieTek (Indianapolis, IN), or Microsource Discovery Systems (Gaylordsville, CT). Screening was performed as previously described. Briefly, cells were plated at a density of 500 cells/well in 1536 well plates with compounds added using a 1536-head pin tool (Kalypsys, San Diego CA). Cells were incubated with cytotoxic drugs and processed with CellTiter Glo reagent (Promega, Madison, WI) to determine viability after 48 hours. P-gp substrates were identified by comparing compound activity between paired sets of low-expressing (sensitive) and over-expressing (resistant) cell lines.
row,SMILES,Potency
1,COc1cc2cc(C(=O)N3C[C@@H](CCl)c4c3cc(O)c3ccccc43)[nH]c2c(OC)c1OC,1.3 nM (active)
2,COc1cccc2c1C(=O)c1c(O)c3c(c(O)c1C2=O)C[C@@](O)(C(=O)CO)CC3OC1CC(N2CCOC(OC)C2)C(O)C(C)O1 (some centres not stated),13.3 nM (active)
3,CC[C@H](C)[C@H](NC(=O)[C@H]1CCCCN1C)C(=O)N(C)[C@H](C[C@@H](OC(C)=O)c1nc(C(=O)N[C@@H](Cc2ccccc2)C[C@H](C)C(=O)O)cs1)C(C)C,10.6 nM (active)
4,COc1cc2cc(c1Cl)N(C)C(=O)C[C@H](OC(=O)C(C)C)[C@]1(C)O[C@H]1[C@H](C)[C@@H]1C[C@@](O)(NC(=O)O1)[C@H](OC)C=CC=C(C)C2,4.7 nM (active)
5,CC[C@H](C)[C@@H]([C@@H](CC(=O)N1CCC[C@H]1[C@H](OC)[C@@H](C)C(=O)N[C@@H](Cc1ccccc1)C(=O)O)OC)N(C)C(=O)[C@@H](NC(=O)[C@H](C(C)C)N(C)C)C(C)C (NMe2Val-V[Dil][Dolaproine]F-OH),265 nM (active)
6,CC[C@@]1(O)C(=O)OCc2c1cc1n(c2=O)Cc2cc3ccccc3nc2-1,334 nM (active)
7,CC[C@H](C)[C@@H]([C@@H](CC(=O)N1CCC[C@H]1[C@H](OC)[C@@H](C)C(=O)N[C@H](C)[C@@H](O)c1ccccc1)OC)N(C)C(=O)[C@@H](NC(=O)[C@H](C(C)C)N(C)C)C(C)C,52.9 nM (active)
8,COc1cc2cc(c1Cl)N(C)C(=O)C[C@H](OC(=O)[C@H](C)N(C)C(=O)CCC(C)(C)S)[C@]1(C)OC1[C@H](C)C1C[C@@](O)(NC(=O)O1)[C@H](OC)/C=C/C=C(\C)C2 (some centres not stated),26.5 nM (active)
9,CC[C@H](C)[C@H](NC(=O)[C@H]1CCCCN1C)C(=O)N(C)[C@H](C[C@@H](OC(C)=O)c1nc(C(=O)O)cs1)C(C)C,4200 nM (active)
10,CC[C@H](C)[C@@H]1NC(=O)CNC(=O)[C@H]2Cc3c([nH]c4cc(O)ccc34)S(=O)C[C@H](NC(=O)CNC1=O)C(=O)N[C@@H](CC(N)=O)C(=O)N1C[C@H](O)C[C@H]1C(=O)N[C@@H]([C@@H](C)[C@@H](O)CO)C(=O)N2 (some centres not stated),4720 nM (active)
11,CC[C@H](C)[C@@H]([C@@H](CC(=O)N1CCC[C@H]1[C@H](OC)[C@@H](C)C(=O)N[C@H](C)[C@@H](O)c1ccccc1)OC)N(C)C(=O)[C@@H](NC(=O)[C@@H](NC)C(C)C)C(C)C (H-[NMeV]V[Dil][Dolaproine]-X1),211 nM (active)
12,COc1cc2cc(c1Cl)N(C)C(=O)C[C@H](OC(=O)[C@H](C)N(C)C(=O)CCS)[C@]1(C)OC1[C@H](C)C1C[C@@](O)(NC(=O)O1)[C@H](OC)/C=C/C=C(\C)C2 (some centres not stated),106 nM (active)
